Assay [1] is described as follows: qHTS assay to identify small molecule antagonists of the thyroid receptor (TR) signaling pathway - cell viability counter screen (AID 743064). Note: nearly all actives have a fitted effect of over 50% in size. In a few lines: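 GH3.TRE-Luc cells, 4 h pre-plating; cpd + T3 1 nM final; 37 °C 23.5 h; CellTiter-Fluor 30 min; fluorescence read.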
A short description of assay [2]: qHTS assay to identify small molecule antagonists of the thyroid receptor (TR) signaling pathway (AID 743065). Note: series mostly up to about 70 µM; nearly all actives have a fitted effect of over 55% in size. In outline:
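GH3.TRE-Luc rat pituitary cells carrying two TR response elements driving luciferase were plated for 4 h, given compound plus 1 nM T3 (final), and incubated 23.5 h at 37 C. ONE-Glo luminescence measured reporter inhibition; CellTiter-Fluor fluorescence tracked cytotoxicity.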
(In general: Quantitative high-throughput screening tests each substance at several concentrations.)

The test system of assay [3] is thyroid hormone receptor (rat, GH3 cells). Nature of the assay: qHTS assay to identify small molecule agonists of the thyroid receptor (TR) signaling pathway (AID 743066; calls by dose curve).
The nature of assay [4]: qHTS assay to identify small molecule antagonists of the estrogen receptor alpha (ER-alpha) signaling pathway - cell viability counter screen (AID 743074; calls by dose curve; note: nearly all actives have a fitted effect of over 45% in size; note: potency is the fitted concentration of half-maximal effect).
The nature of assay [5]: qHTS assay to identify small molecule antagonists of the estrogen receptor alpha (ER-alpha) signaling pathway using the BG1 cell line - cell viability counter screen (AID 743081).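 Note: compound given together with 17beta-estradiol as the ER stimulus; series mostly up to about 70 µM; nearly all actives have a fitted effect of over 45% in size.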
The target of assay [6] is Estrogen receptor (Homo sapiens) (UniProt P03372). Nature of the assay: qHTS assay to identify small molecule antagonists of the estrogen receptor alpha (ER-alpha) signaling pathway (AID 743069; active = well fitted curve in the direction sought with a large enough effect in the signal ratio in the repeat runs, not every such curve was filed as active; inconclusive = weak or mixed curves, or effect the other way; inactive = no such curve, though single readings can be large or run the other way; the % refers to the signal ratio). In outline:
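HEK293 cells stably carrying an ER-alpha-UAS-bla beta-lactamase reporter were pre-cultured overnight in 2% charcoal-stripped FBS medium. Test compounds in DMSO were added together with 17beta-estradiol for 18 hr at 37C. Read-out was fluorescence after 2 hr with LiveBLAzer B/G FRET substrate at room temperature.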

Assay [7] has the same target. Nature of the assay: qHTS assay to identify small molecule agonists of the estrogen receptor alpha (ER-alpha) signaling pathway (AID 743075; calls by dose curve; note: potency is the fitted concentration of half-maximal effect).
Assay [8] has the same target. Put plainly: qHTS assay to identify small molecule agonists of the estrogen receptor alpha (ER-alpha) signaling pathway using the BG1 cell line (AID 743079). Note: nearly all actives have a fitted effect of over 20% in size. Note: potency is the fitted concentration of half-maximal effect.
The target in the next assay is Aromatase (Homo sapiens) (UniProt P11511). Put plainly: qHTS assay to identify aromatase inhibitors (AID 743083). Note: series mostly up to about 70 µM; nearly all actives have a fitted effect of over 55% in size.
Sequence of Aromatase (Homo sapiens) (P11511 whole entry, looked up): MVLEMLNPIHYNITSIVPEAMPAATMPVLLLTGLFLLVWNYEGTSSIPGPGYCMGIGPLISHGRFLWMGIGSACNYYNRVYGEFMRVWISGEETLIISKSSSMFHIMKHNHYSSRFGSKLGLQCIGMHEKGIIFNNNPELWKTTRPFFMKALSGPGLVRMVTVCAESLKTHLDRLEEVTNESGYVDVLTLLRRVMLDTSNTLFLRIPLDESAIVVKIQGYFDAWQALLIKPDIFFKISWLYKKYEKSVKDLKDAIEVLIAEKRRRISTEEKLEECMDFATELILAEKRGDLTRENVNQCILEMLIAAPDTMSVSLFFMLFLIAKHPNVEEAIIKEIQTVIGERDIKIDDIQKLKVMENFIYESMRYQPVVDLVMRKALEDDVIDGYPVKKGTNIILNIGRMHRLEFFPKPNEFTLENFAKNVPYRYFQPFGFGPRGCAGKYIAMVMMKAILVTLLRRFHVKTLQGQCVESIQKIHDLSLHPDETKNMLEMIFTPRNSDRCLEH
Assay [9] in a line: qHTS assay to identify small molecule antagonists of the estrogen receptor alpha (ER-alpha) signaling pathway using the BG1 cell line (AID 743080; calls by dose curve;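 note: BG1 cells stimulated with 17beta-estradiol alongside compound; series mostly up to about 70 µM; nearly all actives have a fitted effect of over 25% in size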). In outline:
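Luciferase inhibition measured with ONE-Glo after 30 min at RT in BG1Luc4E2 cells given test compounds and 17beta-estradiol for 21.5 h at 37 C; CellTiter-Fluor viability read in the same wells beforehand.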

Where “and” joins values, the source holds several entries; their conditions need not be identical. Equal values may be shown once. The source holds several records for some structures; these can differ, active in one and inactive in another. Calls of active or inactive are those of the source. Unless noted, calls come from the whole dose curve; as a rule, active = well fitted curve in the direction sought with a large enough effect in the repeat runs; inconclusive = weak or mixed curves; inactive = no such curve, though single readings can be large; an effect the other way counts as inactive or inconclusive.

Sequence of Estrogen receptor (Homo sapiens) (P03372 whole entry, looked up): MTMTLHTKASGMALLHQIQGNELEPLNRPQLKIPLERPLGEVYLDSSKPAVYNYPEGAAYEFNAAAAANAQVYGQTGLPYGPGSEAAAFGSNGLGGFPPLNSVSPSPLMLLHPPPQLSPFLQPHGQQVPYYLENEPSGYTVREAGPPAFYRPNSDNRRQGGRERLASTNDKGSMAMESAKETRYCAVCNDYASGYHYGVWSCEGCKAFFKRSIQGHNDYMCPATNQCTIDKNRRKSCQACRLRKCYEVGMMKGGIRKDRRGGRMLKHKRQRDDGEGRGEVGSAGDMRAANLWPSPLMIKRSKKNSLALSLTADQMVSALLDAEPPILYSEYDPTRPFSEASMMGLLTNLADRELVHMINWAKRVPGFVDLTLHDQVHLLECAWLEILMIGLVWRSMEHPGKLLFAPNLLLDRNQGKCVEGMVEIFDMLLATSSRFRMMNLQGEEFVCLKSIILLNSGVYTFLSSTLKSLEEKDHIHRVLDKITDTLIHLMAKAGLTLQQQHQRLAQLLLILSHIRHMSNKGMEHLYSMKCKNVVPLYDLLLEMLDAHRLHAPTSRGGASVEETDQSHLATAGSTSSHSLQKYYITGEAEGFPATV

On to `OCCN(CCO)CCO`, for which the Potency entry in [1], in assay [2] and in [4] was “inactive” in each case. In addition, the outcome in assay [3] and in assay [5] was inactive.

For the compound `CC(C)OC(=O)Nc1cccc(Cl)c1`, the Potency result in assay [1], in [2], in assay [6], in assay [4], in assay [7] and in assay [8] was “inactive” each time. Also, the Potency result with Aromatase (Homo sapiens) is “inactive”. For the same compound, the result in [3] and in assay [5] was inactive.

Consider `BrCCBr`, for which the Potency result in assay [1], in assay [2], in assay [6], in assay [4], in assay [7] and in [8] was “inactive” in each case. Also, the Potency result (in assay [9]; in the assay with Aromatase (Homo sapiens)) was “inactive” throughout. The compound was classed as inactive in assay [3] and in [5].

`CC(C#N)CCC#N` (configuration not stated): the Potency entry in [1], in [2], in [6], in assay [4], in assay [7] and in assay [8] was “inactive” in each case. In addition, the Potency entry (in [9]; with Aromatase (Homo sapiens)) was “inactive” in each case. For the same compound, the call in assay [3] and in assay [5] was inactive.

For `CC1C=[C-]C=C1.[C-]#[O+].[C-]#[O+].[C-]#[O+].[Mn]`, the Potency result in assay [1], in assay [2], in assay [6], in assay [4], in [7] and in assay [8] was “inactive” throughout. Moreover, the Potency result (in [9]; with Aromatase (Homo sapiens)) was “inactive” throughout. Moreover, the compound was called inactive in [3] and in assay [5].

`Cc1ccc(N)cc1Cl`: the Potency result in [1], in [2], in assay [6], in assay [4], in assay [7] and in [8] was “inactive” in each case. For the same compound, the Potency result (in assay [9]; in the assay with Aromatase (Homo sapiens)) was “inactive” each time. Moreover, the compound was called inactive in [3] and in assay [5].

Regarding `ClCCBr`, the Potency entry in [1], in [2], in assay [6], in assay [4], in [7] and in assay [8] was “inactive” in each case. The Potency result (in assay [9]; with Aromatase (Homo sapiens)) was “inactive” in each case. The result in assay [3] and in assay [5] was inactive.

For `C#CCN(C)[C@H](C)Cc1ccccc1`, the Potency result in assay [1], in assay [2], in assay [6], in assay [4], in assay [7] and in assay [8] was “inactive” throughout. In addition, the Potency entry (in assay [9]; with Aromatase (Homo sapiens)) was “inactive” throughout. In addition, the result in assay [3] and in [5] was inactive.

Regarding `O=S(=O)(c1ccc(O)cc1)c1ccc(O)cc1`, the Potency entry (in assay [1]; in assay [2]; in assay [6]; in [4]; in assay [9]; in the assay with Aromatase (Homo sapiens)) was “inactive” in each case. The outcome in assay [3] and in [5] was inactive. In addition, the Potency in assay [7] was 15.6 µM [inconclusive] (active) and 24.5 µM [inconclusive] (active); in assay [8], 3.88 µM (active) and 1.93 µM (active).

For the compound `CCC[CH2][Sn]([Cl])([Cl])[Cl]`, the Potency result in assay [1], in assay [2], in assay [6], in [4], in [7] and in assay [8] was “inactive” throughout. Besides, the Potency result (in assay [9]; with Aromatase (Homo sapiens)) was “inactive” throughout. Besides, the compound was called inactive in assay [3] and in assay [5].

For the compound `C1CN2CCN1CC2`, the Potency result in [1], in assay [2], in [6], in assay [7], in assay [8] and in assay [9] was “inactive” each time. For the same compound, the Potency result with Aromatase (Homo sapiens) was “inactive”. The call in [3] and in [5] was inactive. Further, in assay [4], the Potency entry is “inactive and 4.36 µM (active)”.

For `O=C1CCCN1`, the Potency result in assay [1], in assay [2], in assay [6], in [4], in assay [7] and in assay [9] was “inactive” each time. In the assay with Aromatase (Homo sapiens), the Potency entry is “inactive”. Besides, the outcome in assay [3] and in assay [5] was inactive. The Potency entry in [8] was “inactive and 48.6 µM (active)”.

On to `C1CC2OC2CC1C1CO1` (configuration not stated), for which the Potency entry in assay [1], in assay [2], in assay [6], in assay [4], in [7] and in assay [8] was “inactive” each time. Further, the Potency entry (in assay [9]; with Aromatase (Homo sapiens)) was “inactive” throughout. The result in assay [3] and in assay [5] was inactive.

On to `O=c1n(Cl)c(=O)n(Cl)c(=O)n1Cl`, for which the Potency entry in [1], in assay [2], in [6], in [4], in [7] and in [8] was “inactive” throughout. Further, the Potency entry (in assay [9]; with Aromatase (Homo sapiens)) was “inactive” throughout. Also, the outcome in assay [3] and in assay [5] was inactive.

For `Cc1[nH]c(=O)n(C(C)(C)C)c(=O)c1Cl`, the Potency entry in assay [1], in [2], in assay [6], in [4], in assay [7] and in assay [8] was “inactive” throughout. Further, the Potency entry (in [9]; in the assay with Aromatase (Homo sapiens)) was “inactive” throughout. Further, the compound was called inactive in [3] and in [5].

In the case of `Clc1ccc(Cl)cc1`, the Potency result in assay [1], in [2], in assay [6], in assay [4], in assay [7] and in assay [8] was “inactive” each time. The Potency entry (in assay [9]; with Aromatase (Homo sapiens)) was “inactive” in each case. For the same compound, the compound was classed as inactive in assay [3] and in assay [5].

Take `CC(=O)C=C(C)C`: the Potency result in assay [1], in assay [2], in assay [6], in assay [4], in [7] and in assay [8] was “inactive” throughout. The Potency entry (in [9]; in the assay with Aromatase (Homo sapiens)) was “inactive” throughout. In addition, the result in assay [3] and in assay [5] was inactive.

As to `CC(Br)C(=O)O` (configuration not stated), the Potency result in assay [1], in assay [2], in [4], in [7], in assay [8] and in assay [9] was “inactive” each time. Further, the Potency entry with Aromatase (Homo sapiens) was “inactive”. The outcome in assay [3] and in assay [5] was inactive.

For the compound `O=NN1CCCC1`, the Potency result in [1], in assay [2], in assay [6], in [4], in assay [7] and in assay [8] was “inactive” each time. The Potency result (in [9]; with Aromatase (Homo sapiens)) was “inactive” throughout. For the same compound, the call in assay [3] and in assay [5] was inactive.

Consider `CNC(=O)Oc1ccccc1OC(C)C`, for which the Potency result in assay [1], in assay [2], in assay [6], in [4], in [7] and in assay [8] was “inactive” in each case. Besides, the Potency entry (in assay [9]; with Aromatase (Homo sapiens)) was “inactive” in each case. Moreover, the outcome in [3] and in [5] was inactive.

Regarding `NCCc1ccc(O)cc1`, the Potency result in [1], in assay [2], in assay [6], in assay [4], in [7] and in [9] was “inactive” in each case. The Potency entry with Aromatase (Homo sapiens) was “inactive”. For the same compound, the call in [3] and in [5] was inactive. Further, in assay [8], the Potency result was “inactive and 68 µM (active)”.

For the compound `Cc1ccccc1O`, the Potency entry in assay [1], in assay [2], in assay [6], in [4], in assay [7] and in assay [8] was “inactive” throughout. The Potency result (in [9]; with Aromatase (Homo sapiens)) was “inactive” in each case. Further, the call in assay [3] and in assay [5] was inactive.

Consider `O=Cc1cccc(Oc2ccccc2)c1`, for which the Potency entry in [1], in assay [2], in [6], in [4], in assay [7] and in [9] was “inactive” throughout. For the same compound, the Potency result with Aromatase (Homo sapiens) is “inactive”. Further, the compound was classed as inactive in assay [3] and in [5].

The values are drawn from PubChem BioAssay (Tox21).
